Some test systems named below: HCT-15 colon; HT29 colon; SNB-75 CNS; SNB-19 CNS; PC-3 prostate; UACC-62 melanoma; LOX IMVI melanoma; SK-MEL-28 melanoma; SK-MEL-2 melanoma; EKVX NSCLC; SN12C renal; UO-31 renal; TK-10 renal; ACHN renal; CAKI-1 renal; A498 renal; CCRF-CEM leukemia; SK-MEL-5 melanoma; MOLT-4 leukemia; U251 CNS.
Holding throughout (assay): NCI-60 one-dose screen, 48 h (100 = growth as untreated, 0 = no growth, -100 = all killed)
What all share (settings): 10 µM

Structures are written as SMILES. About 83,000 compounds went through this panel and 20% of them were active in at least one assay; those are over-represented in the sample as a whole.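 Cells were grown in 96-well plates and exposed to the test compound at a single concentration for 48 hours; results are reported as percent growth, with values below 10 considered active.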 Unmarked numbers belong to inactive results. Activity calls are given as the source filed them.

Data on eleven molecules can be found in PubChem BioAssay (NCI).

Consider `CCCCCc1ccc(S(=O)(=O)Nc2cc(-c3csc(N(C)C(C)=O)n3)ccc2N2CCN(C)CC2)cc1`, for which the growth is 1.4% (active) in the test on HCT-15 colon; 15.2% in the test on HT29 colon; 40% in the test with SNB-75 CNS; 41% in the test with SNB-19 CNS; 37% in the test with PC-3 prostate; -62.2% (active) with UACC-62 melanoma. Moreover, the growth in the test with LOX IMVI melanoma is -71.1% (active); with SK-MEL-28 melanoma it was 11.8%; in the test with SK-MEL-2 melanoma it was 24.2%; in the test on EKVX NSCLC, 65.4%; in the test with SN12C renal, 14.1%; in the test with UO-31 renal it was 33.1%. For the same molecule, the growth in the test on TK-10 renal was 47.3%; with ACHN renal it was 13.7%; with CAKI-1 renal it was 38.9%; with A498 renal it was 104%; in the test with CCRF-CEM leukemia, -27.5% (active).

For `CN1CCCN(Cc2ccc(C(=O)Nc3cccc(Nc4ccc5c(O)cccc5n4)c3)cc2C(F)(F)F)CC1`, the growth was -55.6% (active) in the test on HCT-15 colon; -55.2% (active) with HT29 colon; 13.9% with SNB-75 CNS; -81.2% (active) with SNB-19 CNS; 2.18% (active) in the test with PC-3 prostate; -100% (active) in the test with SK-MEL-5 melanoma. Moreover, the growth was -94.8% (active) with UACC-62 melanoma; -95.5% (active) with LOX IMVI melanoma; -100% (active) in the test on SK-MEL-28 melanoma; -76.5% (active) with SK-MEL-2 melanoma; -87% (active) with EKVX NSCLC; -86.1% (active) in the test on SN12C renal. The growth in the test on UO-31 renal was -56.1% (active); in the test with TK-10 renal, -65.3% (active); in the test with ACHN renal, -74.7% (active); with CAKI-1 renal it was -85.3% (active); with A498 renal, 61.8%; in the test with CCRF-CEM leukemia, 8.39% (active). Besides, in the test on MOLT-4 leukemia, the growth is 9.64% (active).

Take `C=C(C)[C@@H]1CC[C@]2(C(=O)OC)CC[C@]3(C)[C@H](CC[C@@H]4[C@@]5(C)CC[C@H](N)C(C)(C)[C@@H]5CC[C@]43C)[C@@H]12`: the growth is -97.2% (active) in the test on HCT-15 colon; -91.5% (active) in the test with SNB-75 CNS; -99.3% (active) with SNB-19 CNS; -85.4% (active) in the test with U251 CNS; -28.2% (active) in the test on PC-3 prostate; -54.9% (active) in the test with SK-MEL-5 melanoma. Besides, the growth with UACC-62 melanoma was -97.9% (active); with LOX IMVI melanoma, -98.4% (active); in the test with SK-MEL-28 melanoma, -100% (active); with SK-MEL-2 melanoma, -75.3% (active); in the test with EKVX NSCLC, -95.7% (active); in the test on SN12C renal, -92.8% (active). The growth with UO-31 renal was -100% (active); in the test with TK-10 renal, -87.8% (active); in the test on ACHN renal, -100% (active); in the test on CAKI-1 renal, -99.9% (active); in the test with A498 renal it was -91.6% (active); in the test on CCRF-CEM leukemia, -52.3% (active).

As for `Clc1ccc2c(N/N=C/c3c[nH]c4ccc(Br)cc34)ccnc2c1`, the growth with HCT-15 colon is -80.3% (active); in the test on HT29 colon, -3.08% (active); in the test with SNB-75 CNS, -91.1% (active); in the test with SNB-19 CNS it was -85.6% (active); in the test on PC-3 prostate it was -52.9% (active); in the test with SK-MEL-5 melanoma, -100% (active). The growth is -85.4% (active) with UACC-62 melanoma; -77.7% (active) with LOX IMVI melanoma; -98.5% (active) in the test with SK-MEL-28 melanoma; -93% (active) in the test on SK-MEL-2 melanoma; -93% (active) in the test on EKVX NSCLC; -56.3% (active) in the test with SN12C renal. Besides, the growth is -95.8% (active) in the test on UO-31 renal; -67.2% (active) with TK-10 renal; -90.8% (active) in the test with ACHN renal; -94% (active) in the test with CAKI-1 renal; -77% (active) in the test on A498 renal; -7.03% (active) in the test on CCRF-CEM leukemia. Also, in the test on MOLT-4 leukemia, the growth is -48.7% (active).

As to `C=CC(=O)Nc1ccc(C(=O)/C=C/c2ccc(N(C)CCF)cc2)c(O)c1`, the growth in the test on HCT-15 colon was -52% (active); in the test on HT29 colon it was -61.4% (active); in the test with SNB-75 CNS it was -8.38% (active); in the test with SNB-19 CNS, -15.6% (active); in the test with PC-3 prostate, 6.54% (active); in the test with SK-MEL-5 melanoma, -90.7% (active). The growth in the test on UACC-62 melanoma is -42.6% (active); in the test on LOX IMVI melanoma it was -81% (active); with SK-MEL-28 melanoma, -77.8% (active); in the test on SK-MEL-2 melanoma, -53.4% (active); with EKVX NSCLC, -25% (active); with SN12C renal, -60.2% (active). The growth in the test on UO-31 renal is -96.6% (active); in the test on TK-10 renal, -23.7% (active); in the test on ACHN renal, -68.6% (active); in the test with CAKI-1 renal, -90.8% (active); in the test on A498 renal it was 17.5%; with CCRF-CEM leukemia it was 13.1%. Moreover, the growth in the test with MOLT-4 leukemia was -3.17% (active).

For `Cc1ccc(CSc2nc(-c3ccc(F)cc3)c(C#N)c(=O)[nH]2)cc1`, the growth in the test on HCT-15 colon is 84.2%; in the test with HT29 colon, 89.3%; in the test with SNB-75 CNS it was 115%; in the test with SNB-19 CNS, 109%; in the test with PC-3 prostate, 95.5%; with SK-MEL-5 melanoma it was 94.5%. Moreover, the growth with UACC-62 melanoma was 93.8%; with LOX IMVI melanoma it was 95.6%; in the test on SK-MEL-28 melanoma it was 111%; with SK-MEL-2 melanoma, 103%; in the test with EKVX NSCLC, 99.6%; in the test on SN12C renal it was 102%. For the same molecule, the growth is 96.2% in the test with UO-31 renal; 93.5% with TK-10 renal; 100% with ACHN renal; 92.5% with CAKI-1 renal; 99.3% in the test on A498 renal; 94.7% in the test with CCRF-CEM leukemia. Also, the growth with MOLT-4 leukemia is 88.4%.

Take `Cc1ccc(-c2cc(C(=O)N=Nc3c(O)[nH]c4ccccc34)c3ccccc3n2)cc1`: the growth with HCT-15 colon is 7.91% (active); with HT29 colon, 37.9%; in the test with SNB-75 CNS, 85.7%; in the test with SNB-19 CNS, 58%; in the test on PC-3 prostate it was 48.5%; in the test on SK-MEL-5 melanoma it was 36.9%. Further, the growth with UACC-62 melanoma is 61.6%; in the test on LOX IMVI melanoma, -40.4% (active); in the test with SK-MEL-28 melanoma it was 59.4%; with SK-MEL-2 melanoma it was 101%; in the test with EKVX NSCLC, 38.4%; with SN12C renal, -9.28% (active). Further, the growth was 51.6% in the test with UO-31 renal; 63.4% in the test with TK-10 renal; 25.8% in the test with ACHN renal; 24.3% in the test on CAKI-1 renal; 88.2% with A498 renal; 22.9% in the test on CCRF-CEM leukemia. The growth with MOLT-4 leukemia is 31.7%.

In the case of `O=C(CNc1nc(-c2ccccc2)cs1)Nc1cccc([N+](=O)[O-])c1`, the growth is -79.4% (active) in the test on HCT-15 colon; -61.6% (active) with HT29 colon; -36.5% (active) in the test with SNB-75 CNS; -88.1% (active) in the test on SNB-19 CNS; -18.5% (active) in the test with PC-3 prostate; -100% (active) with SK-MEL-5 melanoma. The growth in the test with UACC-62 melanoma is -84% (active); with LOX IMVI melanoma, -100% (active); in the test with SK-MEL-28 melanoma, -84.9% (active); in the test with SK-MEL-2 melanoma, -79.9% (active); in the test on EKVX NSCLC, -97.1% (active); in the test on SN12C renal it was -77.8% (active). Further, the growth in the test with UO-31 renal was -95.7% (active); in the test with TK-10 renal, -92.2% (active); with ACHN renal, -100% (active); in the test with CAKI-1 renal, -88.9% (active); in the test with A498 renal, -88.1% (active); in the test on CCRF-CEM leukemia it was 0.432% (active). In addition, the growth in the test on MOLT-4 leukemia was 0.799% (active).

Turning to `CN(C(=O)c1ccc(C(C)(C)C)cc1)c1sc2c(c1C#N)CCC(=O)C2`, the growth is -68.6% (active) in the test on HCT-15 colon; 113% in the test with HT29 colon; 98% in the test on SNB-75 CNS; 8.17% (active) in the test with SNB-19 CNS; 2.52% (active) in the test on PC-3 prostate; -69.7% (active) in the test with SK-MEL-5 melanoma. Besides, the growth with UACC-62 melanoma is -43.7% (active); in the test on LOX IMVI melanoma, -71.5% (active); with SK-MEL-28 melanoma, 60.3%; in the test on SK-MEL-2 melanoma it was 97.7%; in the test on EKVX NSCLC, 68.9%; with SN12C renal, 17.1%. In addition, the growth in the test with UO-31 renal is -98.5% (active); in the test with TK-10 renal, 23%; in the test on ACHN renal, -45.8% (active); with CAKI-1 renal it was 36.9%; in the test with A498 renal, 97.6%; with CCRF-CEM leukemia, 8.93% (active). Further, in the test with MOLT-4 leukemia, the growth is 29.8%.

Turning to `O=C1NC(=NC23CC4CC(CC(C4)C2)C3)N/C1=C\c1ccc2ncsc2c1`, the growth in the test on HCT-15 colon is -3.34% (active); in the test on HT29 colon it was 13.6%; in the test on SNB-75 CNS, -44.1% (active); with SNB-19 CNS, 6.09% (active); in the test on PC-3 prostate, 11.4%; in the test on UACC-62 melanoma, 7.15% (active). For the same molecule, the growth is 2.05% (active) in the test with LOX IMVI melanoma; 0.351% (active) with SK-MEL-28 melanoma; -23.3% (active) in the test on SK-MEL-2 melanoma; -0.13% (active) in the test with EKVX NSCLC; 8.93% (active) in the test with SN12C renal; 2.14% (active) with UO-31 renal. Also, the growth in the test on TK-10 renal is 17.8%; in the test with ACHN renal it was 3.03% (active); in the test on CAKI-1 renal, 5.17% (active); in the test with A498 renal, -11.3% (active); in the test with CCRF-CEM leukemia, 9.69% (active); with MOLT-4 leukemia, -5.73% (active).

As to `Cc1cc(=O)oc2cc(OCCCCOc3ccc(/C=C/C(=O)Nc4cccc(Cl)c4)cc3)ccc12`, the growth in the test on HCT-15 colon is 60.3%; in the test with HT29 colon it was 86.4%; with SNB-75 CNS, 87.7%; in the test on SNB-19 CNS it was 74.7%; with PC-3 prostate it was 91.2%; in the test on SK-MEL-5 melanoma, 60.6%. The growth in the test on UACC-62 melanoma is 75.3%; with LOX IMVI melanoma it was 64.4%; in the test with SK-MEL-28 melanoma, 86.8%; with SK-MEL-2 melanoma, 86.9%; with EKVX NSCLC, 71.3%; in the test on SN12C renal, 73.8%. In addition, the growth in the test with UO-31 renal was 84.9%; in the test with TK-10 renal, 66.2%; with ACHN renal, 81.4%; with CAKI-1 renal, 73.2%; with A498 renal, 80.7%; in the test on CCRF-CEM leukemia, 83.4%. In the test with MOLT-4 leukemia, the growth was 80.6%.
